SSB-PriA inh – blocks PriA binding to SSB C-terminal tail; AlphaScreen SSBct-PriA binding, biotinylated peptide; inhibition, % at 33 µM; 0.6% of 430,000 active; in the data active = inhibition mostly above about 37%, no sharp cut-off; inactive = mostly below about 20%;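 note: plate controls were negative control peptide for no effect and reference peptide for full effect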
PrPC surface inh – inhibitors of human cell surface prion protein PrPC | P04156 | inhibition, % at 13.8 µM | 0.43% of 370,000 active | TR-FRET read-out | AID 720596; in the data active = inhibition above about 24%; note: 0% = median of the test wells and 100% = reference compound wells
FadD28 FP inh – M. tuberculosis FadD28 bisubstrate binding inhibition | inhibition, % at 12.5 µM | FadD28 bisubstrate probe binding, fluorescence polarization | 0.22% of 360,000 active; in the data active = inhibition above about 8.5%, passing the limit was not always enough
Vc quorum ag – quorum light induction in luxS cqsA deficient V. cholerae. V. cholerae BH1578 lux reporter, luminescence, 6 h. activation, % at 18.7 µM. 0.16% of 350,000 active. AID 588436; in the data active = activation mostly above about 9.7%, no sharp cut-off
PrP UTR inh – suppresses PrP 5' UTR mRNA reporter expression; cell-based PrP 5' UTR mRNA reporter, plate reader; 0.35% of 340,000 active; inhibition, % (test concentration not listed); in the data active = inhibition above about 52%; note: 0 = median of the neutral control wells
Numbers without * were called inactive; i = inactive; . = not tested or not shown; ! = not active in a repeat. Only some compounds are listed: those with a hit (about 1.4% of all), similar ones and a draw of the others.

SMILES | SSB-PriA inh | PrPC surface inh | FadD28 FP inh | Vc quorum ag | PrP UTR inh
Cc1c(Br)c(O)c(Br)c(O)c1/C=N/n1c(-c2ccccc2)n[nH]c1=S | . | . | 20.7* | i | -16.2
O=C(O)c1ccccc1NC(c1ccccc1)c1ccc(Cl)cc1 (stereo unspecified) | -15.6 | 0.1 | 11.7* | 0.5 | -7.0
COc1ccc(NC(=O)Cn2c(C)nc3c(c2=O)CCCC3)c(OC)c1 | -9.0 | . | . | . | .
COc1ccccc1NC(=O)c1cc2ccc(O)cc2o/c1=N\O | . | -20.0 | 18.4* | -0.6 | -34.7
Cc1cc(C)n(-c2ccc(SCc3cn4ccccc4n3)nn2)n1 | -5.0 | . | . | . | .
Cc1cc2cccnc2c2ncccc12 | 163.0* | . | . | . | .
COc1ccc(Nc2cc(C(=O)N3CCSCC3)nc3ccccc23)cc1Cl | 13.0 | . | . | . | .
COCCCNC(=S)NNC(=O)c1ccccn1 | 81.6* | 3.2 | 1.6 | i | -3.5
Cc1cc(/C=C2\SC(=S)N(C)C2=O)c(C)n1-c1ccccc1O | -9.3 | -2.6 | 0.1 | -0.3 | 12.5
N#CSCc1ccc(O)c2ncccc12 | 111.0* | . | . | . | .
COc1cc(C(=O)N2CCC3(CC2)NCCc2[nH]cnc23)cc(OC)c1OC | -2.9 | 2.2 | -1.4 | i | 0.7
CCOC(=O)[C@]12Cc3cc(OC)ccc3[C@H]1N(C)C(=O)c1cc(OC)ccc12 | . | 0.6 | . | . | .
COc1ccc(S(=O)(=O)N2CCC(S(C)(=O)=O)C2)cc1Cl (stereo unspecified) | -20.0 | . | . | . | .
COc1ccccc1C(=O)Nc1nc(-c2ccc(S(=O)(=O)N3CCOCC3)cc2)cs1 | -0.8 | 24.9* | -5.2 | -2.9 | -22.5
CCc1cccc2c(C(=O)CN3C(=O)NC4(CCc5ccccc54)C3=O)c[nH]c12 (stereo unspecified) | 13.7 | 1.3 | 33.1* | -0.3 | -28.4
Cc1ccc(C(=O)COC(=O)CSc2cccc3cccnc23)c(C)c1 | 77.8* | 6.4 | -6.5 | -0.7 | -11.3
Cc1cnc(N)c2c(=O)oc3ccccc3c12 | -11.5 | 0.8 | -0.1 | i | -23.8
Cc1cc(C)c(C)c(S(=O)(=O)N2CC(S(=O)(=O)Cc3ccco3)C2)c1C | -6.0 | . | . | . | .
COc1cc(NCCC(=O)c2cccs2)c(OC)cc1Cl | 39.5* | -9.0 | -0.8 | -0.3 | -3.5
O=C(NNC(=O)c1ccccn1)c1ccccn1 | 57.5* | . | . | . | .
O=C(CSc1ccccc1C(=O)O)c1ccc(Cl)cc1 | 0.3 | -0.4 | -3.4 | -8.3 | -26.3
C=C1C(=O)[C@]23C[C@H]1CCC2[C@@]1(C)C(C[C@@H]3O)[C@](C)(C(=O)OC)CC[C@@H]1OC(C)=O (stereo partly specified) | . | 68.2* | -2.3 | . | .
O=C(O)CCCN1C(=O)/C(=C/C=C/c2ccco2)SC1=S | -4.3 | -8.7 | 19.4* | i | -9.5
CCc1cccc2c(C(=O)COC(=O)/C=C/c3ccc(O)c(OC)c3)c[nH]c12 | 12.4 | -5.6 | 34.9* | i | -9.4
COc1cc(Sc2ccc(C)cc2)c(OC)cc1N | 78.6* | 4.1 | 0.9 | i | -7.2
SMILES | SSB-PriA inh | PrPC surface inh | FadD28 FP inh | Vc quorum ag | PrP UTR inh
N#Cc1nc(-c2ccc(OCc3ccccc3)cc2)oc1NCc1cccnc1 | 3.2 | 5.3 | -0.7 | i | -1.2
COc1ccc(S(=O)(=O)/N=C2/NC(=O)/C(=C\c3ccco3)S2)cc1 | . | 0.1 | 7.5 | -0.4 | -4.1
c1cncc(-c2nc(NCCCn3ccnc3)c3ccccc3n2)c1 | 40.2* | -14.6 | -2.7 | -0.3 | 6.2
COc1ccc2nc(N(CCCn3ccnc3)C(=O)Cc3ccc(F)cc3)sc2c1 | 39.0* | . | . | . | .
O=C(Nc1ccccc1N1CCCCC1)c1cc(S(=O)(=O)N2CCOCC2)ccc1F | 47.4* | 0.1 | -1.2 | -0.7 | -8.8
Cc1ccc(F)c(NC(=O)/C(C#N)=C(\O)c2ccc(C(C)(C)C)cc2)c1 | -8.5 | 5.0 | 29.3* | -0.5 | -8.0
CCc1nc2sc3c(c2c(=O)o1)CCCC3 | 69.5* | 3.8 | 3.9 | -1.1 | -20.4
Cc1cc(=O)n2c(-c3cccc(NC(=O)Nc4ccc(F)c(F)c4)c3)csc2n1 | 2.0 | . | . | . | .
O=C(Cn1cnc(-c2ccc(F)cc2)cc1=O)N1CCC(Cc2ccccc2)CC1 | -6.0 | . | . | . | .
O=[N+]([O-])c1cccc(NN=Cc2ccc(N3CCOCC3)cc2)c1 | 52.3* | . | . | . | .
COc1ccc(S(=O)(=O)N(Cc2ccccc2)Cc2ccccc2)cc1 | -16.0 | . | . | . | .
CN1CCN(S(=O)(=O)c2cccc(C(=O)Nc3nc(-c4ccccn4)cs3)c2)CC1 | 123.5* | . | . | . | .
C=CCn1c(SCc2c(C)noc2C)nc2scc(-c3ccccc3Cl)c2c1=O | 5.0 | . | . | . | .
CCc1ccccc1NC(=O)CSc1nnc(-c2ccccn2)n1Cc1ccco1 | 53.7* | . | . | . | .
CC(Sc1nnc(CNc2cccc3ccccc23)n1-c1ccccc1)C(=O)N/N=C/c1ccco1 (stereo unspecified) | . | 0.8 | 25.1* | 1.7 | -21.1
Cc1ccccc1-c1noc(Cn2cnc3c(nnn3Cc3cccc(Cl)c3)c2=O)n1 | -5.0 | . | . | . | .
COc1c(Br)cc(Br)cc1/C=N/n1c(C)nnc1C | . | -1.2 | -2.7 | 5.6* | -17.7
O=C(CCS(=O)(=O)c1ccccc1)NCCn1cnc2ccsc2c1=O | -21.0 | . | . | . | .
CC1CCN(C2=C(NS(=O)(=O)c3ccccc3)C(=O)c3ccccc3C2=O)CC1 | 63.6* | -23.5 | -0.5 | -0.5 | -16.0
O=C(CN1CCCCC1)Nc1ccc(Br)cc1[N+](=O)[O-] | 23.9 | -5.9 | -0.4 | 47.7* | -23.2
CCC1SC(=NC(=O)NC2CCCCC2)NC1=O (stereo unspecified) | -14.9 | . | . | . | .
O=S1(=O)Nc2c(ccc3cccnc23)-c2ccccc21 | 96.9* | . | -0.8 | i | 23.8
Cc1cccc(N=C2NC(=O)/C(=C/C=C/c3ccco3)S2)c1C | -7.0 | -8.0 | 11.2* | -0.3 | -18.5
N=c1c2c(n(Cc3ccc(Br)cc3)c3c1CCC3)CCCC2 | 12.2 | 11.0 | 0.1 | 1.6 | -17.5
CCOC(=O)N1CCN(c2cc(=O)n(-c3ccccc3Cl)c(=O)[nH]2)CC1 | 104.2* | 0.3 | -2.7 | -0.1 | -21.3
Cc1ccc(C(=O)N/C(=C\c2ccc3c(c2)OCO3)C(=O)N2CCOCC2)cc1 | -15.9 | -4.5 | -2.2 | i | -27.3
Cc1cc(N2CCC(C)CC2)nc2ccccc12 | . | 1.4 | . | . | .
O=C(COc1cccc(Br)c1)Nc1ccc(N2CCCCC2)cc1 | 0.0 | . | . | . | .

Screens: PubChem BioAssay, several laboratories
